Among the test systems are DU-145 prostate; K-562 leukemia; MALME-3M melanoma; MDA-MB-231 breast; RXF 393 renal; SF-268 CNS; SF-295 CNS; SF-539 CNS; UACC-257 melanoma; M14 melanoma; HCT-15 colon; HT29 colon; SNB-75 CNS; SNB-19 CNS; U251 CNS; PC-3 prostate; SK-MEL-5 melanoma; UACC-62 melanoma; LOX IMVI melanoma; SK-MEL-28 melanoma.
What all share (assay): NCI-60 one-dose screen, 48 h (100 = growth as untreated, 0 = no growth, -100 = all killed)
What all share (settings): 10 µM unless noted

About 83,000 compounds went through this panel and 20% of them were active in at least one assay; those are over-represented in the sample as a whole.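 For each line, cells grew in 96-well plates with the test compound present at a single concentration for 48 hours.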 A number with no mark means an inactive call. Active and inactive are the calls of the source. The calls were made as follows: active = growth percent below 10; inactive = the rest.

In the case of `C=CC(=O)Nc1ccc(Oc2nccc(Nc3nnc(-c4ccc(C)cc4)s3)n2)cc1`, the growth was 78.5% in the experiment on DU-145 prostate; 29.4% in the experiment with K-562 leukemia; 52.6% in the experiment on MALME-3M melanoma; 88.4% with MDA-MB-231 breast; 88% with RXF 393 renal; 77.6% with SF-268 CNS. For the same molecule, the growth in the experiment with SF-295 CNS was 56.9%; in the experiment on SF-539 CNS, 83.3%; in the experiment on UACC-257 melanoma, 86.5%; in the experiment with M14 melanoma, 57.5%; in the experiment with HCT-15 colon it was 71.5%; in the experiment with HT29 colon, 103%. The growth with SNB-75 CNS was 61%; with SNB-19 CNS, 62.7%; with U251 CNS, 83%; in the experiment with PC-3 prostate, 52.8%; in the experiment on SK-MEL-5 melanoma it was 46%; with UACC-62 melanoma, 44%. Also, the results for the growth in the experiment on LOX IMVI melanoma and in the experiment with SK-MEL-28 melanoma were 60.2% and 73.9%, respectively.
As for `C=C1C(=O)O[C@H]2[C@H]1CC/C(Cn1cc(CCC)nn1)=C\CC[C@@]1(C)O[C@@H]21`, the growth with DU-145 prostate is 28.7%; with K-562 leukemia, 4.94% (active); with MALME-3M melanoma it was 4.68% (active); with MDA-MB-231 breast it was 12.2%; with RXF 393 renal, -70.2% (active); in the experiment on SF-268 CNS, 67.9%. In addition, the growth was 71.6% in the experiment with SF-295 CNS; -25% (active) with SF-539 CNS; 19.1% in the experiment on UACC-257 melanoma; 12.1% in the experiment on M14 melanoma; -1.47% (active) in the experiment on HCT-15 colon; -9.05% (active) in the experiment with HT29 colon. For the same molecule, the growth with SNB-75 CNS is 75.8%; in the experiment on SNB-19 CNS, 73.3%; in the experiment on U251 CNS, 73.7%; in the experiment on PC-3 prostate it was 64.4%; with SK-MEL-5 melanoma, 53.1%; in the experiment on UACC-62 melanoma it was 4.67% (active). Further, the growth was -29.3% (active) with LOX IMVI melanoma and 7.96% (active) in the experiment with SK-MEL-28 melanoma.
Consider `C=C1C(=O)O[C@H]2[C@H]1CC/C(COC(=O)c1ccc(C(=O)O)s1)=C\CC[C@@]1(C)O[C@@H]21`, for which the growth was 18.6% in the experiment with DU-145 prostate; 3.11% (active) with K-562 leukemia; 3.09% (active) in the experiment with MALME-3M melanoma; -3.52% (active) in the experiment on MDA-MB-231 breast; -56% (active) with RXF 393 renal; 24.2% with SF-268 CNS. The growth in the experiment with SF-295 CNS is 81%; in the experiment with SF-539 CNS, -25.7% (active); with UACC-257 melanoma it was 52.7%; in the experiment on M14 melanoma, 23.1%; in the experiment on HCT-15 colon, 4.14% (active); in the experiment with HT29 colon, 7.91% (active). For the same molecule, the growth was 71.2% in the experiment on SNB-75 CNS; 48% in the experiment on SNB-19 CNS; 22.4% with U251 CNS; 18.1% in the experiment on PC-3 prostate; 91.4% in the experiment on SK-MEL-5 melanoma; 3.21% (active) with UACC-62 melanoma. For the same molecule, the growth is -55.2% (active) in the experiment on LOX IMVI melanoma and 11.7% in the experiment with SK-MEL-28 melanoma.
For `N#CC1CCc2c(c(-c3ccc4nc(N)sc4c3)nc3ccc4[nH]ncc4c23)C1` (stereo not given), the growth is 35.4% in the experiment on DU-145 prostate; 29.8% in the experiment with K-562 leukemia; 68.8% in the experiment on MALME-3M melanoma; 54.9% with MDA-MB-231 breast; 1.38% (active) in the experiment with RXF 393 renal; 63.1% with SF-268 CNS. The growth with SF-295 CNS is 23.1%; with SF-539 CNS, -0.136% (active); in the experiment with UACC-257 melanoma, 88.7%; in the experiment with M14 melanoma, 19.8%; in the experiment on HCT-15 colon, 30%; with HT29 colon, 15.4%. For the same molecule, the growth in the experiment with SNB-75 CNS is 25.2%; in the experiment with SNB-19 CNS, 67.7%; in the experiment on U251 CNS, 46.7%; in the experiment on PC-3 prostate, 21.8%; in the experiment on SK-MEL-5 melanoma it was 11.5%; in the experiment with UACC-62 melanoma it was 36.2%. Also, the figures for the growth in the experiment with LOX IMVI melanoma and in the experiment on SK-MEL-28 melanoma were 34.2% and 54.9%, respectively.
For `Cc1nc2c(c(=O)[nH]1)C(c1ccccc1)c1ccc3ccccc3c1O2` (stereo not given), the growth in the experiment with DU-145 prostate was 56.2%; in the experiment on K-562 leukemia, 11.9%; in the experiment with MALME-3M melanoma, 60.9%; with MDA-MB-231 breast, 46.6%; with RXF 393 renal, 27.6%; in the experiment with SF-268 CNS, 38.2%. The growth with SF-295 CNS was 22.8%; in the experiment on SF-539 CNS it was 14.5%; in the experiment on UACC-257 melanoma, 34.5%; in the experiment on M14 melanoma, 22.2%; in the experiment on HCT-15 colon, 23.4%; with HT29 colon, 84.5%. Also, the growth in the experiment on SNB-75 CNS was 13.1%; in the experiment with SNB-19 CNS, 30.8%; with U251 CNS, 26.1%; with PC-3 prostate, 19.7%; with SK-MEL-5 melanoma, 36.8%; in the experiment with UACC-62 melanoma, 30.4%. Besides, the growth in the experiment with LOX IMVI melanoma was 35.2%; in the experiment on SK-MEL-28 melanoma, 57.7%.
Take `CCOC(=O)C(Cc1ccc(OC)cc1)C(=O)OCC`: the growth with DU-145 prostate is -35.4% (active); with K-562 leukemia it was 15.2%; in the experiment with MALME-3M melanoma, 58.1%; in the experiment with MDA-MB-231 breast it was 47.5%; in the experiment with RXF 393 renal, -11.3% (active); in the experiment with SF-268 CNS, 30.2%. Moreover, the growth is 30.4% in the experiment on SF-295 CNS; 19.9% in the experiment with SF-539 CNS; 25.3% with UACC-257 melanoma; 46.3% in the experiment on M14 melanoma; 36.7% in the experiment with HCT-15 colon; 21.3% in the experiment with HT29 colon. The growth in the experiment on SNB-75 CNS is 30.1%; in the experiment on SNB-19 CNS, 41.7%; with U251 CNS, 37.2%; in the experiment on PC-3 prostate, 47.2%; with SK-MEL-5 melanoma, 53.1%; in the experiment on UACC-62 melanoma, 33.4%. Besides, the growth in the experiment on LOX IMVI melanoma is 17%; in the experiment on SK-MEL-28 melanoma, 51.5%.
With `CC1(C)CC(=O)c2c(nn(-c3ccc(Br)cc3)c2-c2cn(-c3ccccc3)nc2-c2cccnc2)C1`, the growth in the experiment on DU-145 prostate is 111%; with K-562 leukemia, 84.4%; in the experiment on MALME-3M melanoma, 101%; with MDA-MB-231 breast it was 89.7%; in the experiment on RXF 393 renal, 96.1%; in the experiment on SF-268 CNS, 97.8%. In addition, the growth was 92.1% in the experiment on SF-295 CNS; 105% with SF-539 CNS; 111% in the experiment on UACC-257 melanoma; 98.6% in the experiment on M14 melanoma; 94.9% in the experiment on HCT-15 colon; 98.1% in the experiment on HT29 colon. Besides, the growth in the experiment on SNB-75 CNS is 84.3%; in the experiment on SNB-19 CNS it was 92.5%; with U251 CNS it was 91.7%; in the experiment with PC-3 prostate it was 71.7%; in the experiment with SK-MEL-5 melanoma it was 97.2%; in the experiment on UACC-62 melanoma it was 76.7%. The growth is 85.5% in the experiment on LOX IMVI melanoma and 113% in the experiment with SK-MEL-28 melanoma.

(Values after PubChem BioAssay (NCI).)
